The text below walks through data of publication PMC7862700, “An all-to-all approach to the identification of sequence-specific readers for epigenetic DNA modifications on cytosine”.

What all share (experiment): DAPPL (digital affinity profiling via proximity ligation, sequencing); 10 mM Tris-HCl pH 7.5, 50 mM NaCl, 1 mM DTT, 4% glycerol, room temperature, 30 min; GST-TFs on glutathione beads, 16-mer random dsDNA library, 0.1% formaldehyde crosslink after washing; high values mean tight binding
One assay concerns the target T1, FEV (Homo sapiens, UniProt Q99581 1-238).
T1 sequence: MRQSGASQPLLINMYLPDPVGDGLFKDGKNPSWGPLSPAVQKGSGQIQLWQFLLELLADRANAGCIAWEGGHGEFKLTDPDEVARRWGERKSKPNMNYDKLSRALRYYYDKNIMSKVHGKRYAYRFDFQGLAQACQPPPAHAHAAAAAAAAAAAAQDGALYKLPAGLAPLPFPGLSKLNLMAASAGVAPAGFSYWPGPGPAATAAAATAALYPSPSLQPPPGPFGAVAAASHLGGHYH
As to conditions: protein: recombinant; tags: N-terminal GST; dsDNA, one strand shown. The procedure, abridged: (§1)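 Pools were built from human transcription factors expressed in yeast as GST fusions, captured on glutathione beads and DNA-barcoded, along with a tag-only sample. Incubation with 200 nmole of a 16-mer random double-stranded DNA library lasted 30 min at room temperature in Tris/NaCl/DTT/glycerol buffer, and was followed by washing, 0.1% formaldehyde crosslinking, proximity ligation, PCR amplification and Illumina NextSeq500 sequencing. Binding signal is the quotient of each hexamer's read frequency for a factor and its frequency for the tag-only sample.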

A further assay has as its target ETV5 (Homo sapiens, UniProt P41161 1-510). As to conditions: protein: recombinant; tags: N-terminal GST; dsDNA, one strand shown. The procedure, abridged:
as §1

In a further assay the target is HSF1 (Homo sapiens, UniProt Q00613 1-529). The settings on record: protein: recombinant; tags: N-terminal GST; chain copies: 3; dsDNA, one strand shown. In outline:
as §1

The next assay deals with T2, SPIC (Homo sapiens, UniProt Q8N5J4 1-248).
T2 sequence: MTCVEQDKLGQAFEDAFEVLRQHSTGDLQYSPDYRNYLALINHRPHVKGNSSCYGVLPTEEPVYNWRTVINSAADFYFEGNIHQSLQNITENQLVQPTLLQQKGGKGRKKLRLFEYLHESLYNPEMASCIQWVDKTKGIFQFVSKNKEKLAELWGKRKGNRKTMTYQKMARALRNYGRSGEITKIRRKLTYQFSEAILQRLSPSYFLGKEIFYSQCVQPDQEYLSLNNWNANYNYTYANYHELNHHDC
As to conditions: protein: recombinant; tags: N-terminal GST; dsDNA, one strand shown. In outline:
as §1

A further assay deals with ELF4 (Homo sapiens, UniProt Q99607 1-663). The settings on record: protein: recombinant; tags: N-terminal GST; dsDNA, one strand shown. The procedure, abridged: as §1
Sequence of ELF4 (Q99607 whole entry): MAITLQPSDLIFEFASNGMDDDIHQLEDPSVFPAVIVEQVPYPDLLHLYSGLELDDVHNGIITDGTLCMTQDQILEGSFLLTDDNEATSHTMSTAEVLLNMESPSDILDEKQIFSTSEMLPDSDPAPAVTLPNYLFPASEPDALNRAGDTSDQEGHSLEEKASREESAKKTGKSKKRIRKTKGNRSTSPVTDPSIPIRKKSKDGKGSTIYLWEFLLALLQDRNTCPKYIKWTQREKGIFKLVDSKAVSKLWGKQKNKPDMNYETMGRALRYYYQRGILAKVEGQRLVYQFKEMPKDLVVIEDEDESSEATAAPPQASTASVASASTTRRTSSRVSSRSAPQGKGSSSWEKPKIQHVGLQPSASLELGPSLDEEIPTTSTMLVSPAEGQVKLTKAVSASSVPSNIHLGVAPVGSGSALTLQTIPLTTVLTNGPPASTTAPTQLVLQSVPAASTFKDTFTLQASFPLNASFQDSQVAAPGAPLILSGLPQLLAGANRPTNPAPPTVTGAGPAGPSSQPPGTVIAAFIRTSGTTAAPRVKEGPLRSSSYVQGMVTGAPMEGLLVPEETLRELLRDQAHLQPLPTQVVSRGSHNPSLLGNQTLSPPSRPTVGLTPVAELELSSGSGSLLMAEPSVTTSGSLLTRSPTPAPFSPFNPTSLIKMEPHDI
Another assay has as its target T3, ELK4 (Homo sapiens, UniProt P28324-2 1-405).
T3 sequence: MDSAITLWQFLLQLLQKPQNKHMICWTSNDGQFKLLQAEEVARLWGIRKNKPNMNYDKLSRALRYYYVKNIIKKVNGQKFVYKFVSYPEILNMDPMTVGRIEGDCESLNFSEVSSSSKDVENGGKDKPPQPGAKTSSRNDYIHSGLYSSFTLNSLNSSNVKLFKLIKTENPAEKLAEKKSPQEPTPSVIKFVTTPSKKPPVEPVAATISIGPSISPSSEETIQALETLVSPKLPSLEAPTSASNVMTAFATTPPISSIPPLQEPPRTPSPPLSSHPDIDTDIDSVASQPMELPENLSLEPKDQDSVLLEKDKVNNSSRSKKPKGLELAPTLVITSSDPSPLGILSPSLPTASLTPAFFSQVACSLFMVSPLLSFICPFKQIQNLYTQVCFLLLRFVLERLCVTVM
As to conditions: protein: recombinant; tags: N-terminal GST; dsDNA, one strand shown. The procedure, abridged: as §1

A further assay addresses T4, ETV2 (Homo sapiens, UniProt O00321 1-342).
T4 sequence: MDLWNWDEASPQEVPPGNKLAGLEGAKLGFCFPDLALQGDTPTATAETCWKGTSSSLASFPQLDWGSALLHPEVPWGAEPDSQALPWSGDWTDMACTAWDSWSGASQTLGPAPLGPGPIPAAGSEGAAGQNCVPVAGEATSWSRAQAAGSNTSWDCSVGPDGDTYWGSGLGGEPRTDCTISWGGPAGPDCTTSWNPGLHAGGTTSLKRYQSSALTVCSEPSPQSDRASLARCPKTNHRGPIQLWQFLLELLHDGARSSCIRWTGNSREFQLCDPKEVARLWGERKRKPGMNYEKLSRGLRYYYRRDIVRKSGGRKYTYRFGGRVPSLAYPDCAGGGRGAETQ
As to conditions: protein: recombinant; tags: N-terminal GST; dsDNA, one strand shown. The procedure, abridged:
as §1

The target of the next assay is T5, ELF3 (Homo sapiens, UniProt P78545 1-371).
T5 sequence: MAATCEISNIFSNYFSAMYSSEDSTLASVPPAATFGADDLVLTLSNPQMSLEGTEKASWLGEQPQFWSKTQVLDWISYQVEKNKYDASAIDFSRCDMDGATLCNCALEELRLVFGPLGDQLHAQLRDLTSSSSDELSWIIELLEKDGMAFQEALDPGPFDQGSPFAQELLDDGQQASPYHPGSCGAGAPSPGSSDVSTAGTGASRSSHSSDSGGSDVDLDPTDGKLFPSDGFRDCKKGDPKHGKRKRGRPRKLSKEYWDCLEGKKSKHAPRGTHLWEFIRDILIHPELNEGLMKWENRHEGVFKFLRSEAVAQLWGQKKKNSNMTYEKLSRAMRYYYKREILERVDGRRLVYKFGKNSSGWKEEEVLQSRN
The settings on record: protein: recombinant; tags: N-terminal GST; dsDNA, one strand shown. In outline:
as §1

A further assay addresses CRX (Homo sapiens, UniProt O43186 1-299). As to conditions: protein: recombinant; tags: N-terminal GST; dsDNA, one strand shown. In outline: as §1
For the next assay, the target named is ETV1 (Homo sapiens, UniProt P50549 1-477). The settings on record: protein: recombinant; tags: N-terminal GST; dsDNA, one strand shown. In outline:
as §1

Sequence of ETV5 (P41161 whole entry): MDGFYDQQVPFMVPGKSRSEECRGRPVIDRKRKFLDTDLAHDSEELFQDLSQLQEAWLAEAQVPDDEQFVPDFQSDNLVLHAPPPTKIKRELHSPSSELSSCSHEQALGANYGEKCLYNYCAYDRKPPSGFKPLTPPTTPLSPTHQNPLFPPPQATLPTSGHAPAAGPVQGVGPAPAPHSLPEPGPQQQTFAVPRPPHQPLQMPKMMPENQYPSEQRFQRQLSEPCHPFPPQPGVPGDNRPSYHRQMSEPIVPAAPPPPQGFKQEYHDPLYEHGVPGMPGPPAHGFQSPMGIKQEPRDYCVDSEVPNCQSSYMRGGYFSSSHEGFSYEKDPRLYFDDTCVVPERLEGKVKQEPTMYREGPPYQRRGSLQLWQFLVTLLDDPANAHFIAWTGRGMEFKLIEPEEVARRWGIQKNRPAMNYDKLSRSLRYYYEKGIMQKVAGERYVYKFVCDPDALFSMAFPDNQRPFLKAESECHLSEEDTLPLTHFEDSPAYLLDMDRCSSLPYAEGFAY
Sequence of ETV1 (P50549 whole entry): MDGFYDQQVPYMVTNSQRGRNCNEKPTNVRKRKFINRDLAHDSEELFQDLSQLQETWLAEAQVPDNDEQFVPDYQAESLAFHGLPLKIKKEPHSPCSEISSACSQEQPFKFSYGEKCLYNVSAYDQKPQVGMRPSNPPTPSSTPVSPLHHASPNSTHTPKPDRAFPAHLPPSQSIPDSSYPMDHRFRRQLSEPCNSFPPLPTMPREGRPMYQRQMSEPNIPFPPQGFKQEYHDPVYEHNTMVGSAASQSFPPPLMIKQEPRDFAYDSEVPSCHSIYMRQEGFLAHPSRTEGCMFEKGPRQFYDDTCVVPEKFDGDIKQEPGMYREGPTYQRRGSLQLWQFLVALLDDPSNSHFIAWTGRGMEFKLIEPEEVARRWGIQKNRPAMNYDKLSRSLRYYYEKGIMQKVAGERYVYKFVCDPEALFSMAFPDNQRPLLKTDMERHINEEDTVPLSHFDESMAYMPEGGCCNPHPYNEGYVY
Sequence of HSF1 (Q00613 whole entry): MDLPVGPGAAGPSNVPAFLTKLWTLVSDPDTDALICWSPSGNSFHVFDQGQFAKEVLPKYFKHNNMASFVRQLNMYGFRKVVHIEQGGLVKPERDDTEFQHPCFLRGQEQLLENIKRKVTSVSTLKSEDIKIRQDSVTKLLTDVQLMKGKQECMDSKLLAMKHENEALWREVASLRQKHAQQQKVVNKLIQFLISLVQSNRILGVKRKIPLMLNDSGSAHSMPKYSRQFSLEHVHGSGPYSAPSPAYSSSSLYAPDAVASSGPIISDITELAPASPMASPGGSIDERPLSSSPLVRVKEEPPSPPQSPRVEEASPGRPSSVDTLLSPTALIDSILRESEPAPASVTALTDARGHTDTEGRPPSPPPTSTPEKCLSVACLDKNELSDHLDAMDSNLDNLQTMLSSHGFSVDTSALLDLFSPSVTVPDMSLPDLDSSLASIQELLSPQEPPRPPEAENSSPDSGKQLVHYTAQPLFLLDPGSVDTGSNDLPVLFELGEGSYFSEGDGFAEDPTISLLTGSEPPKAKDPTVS
Sequence of CRX (O43186 whole entry): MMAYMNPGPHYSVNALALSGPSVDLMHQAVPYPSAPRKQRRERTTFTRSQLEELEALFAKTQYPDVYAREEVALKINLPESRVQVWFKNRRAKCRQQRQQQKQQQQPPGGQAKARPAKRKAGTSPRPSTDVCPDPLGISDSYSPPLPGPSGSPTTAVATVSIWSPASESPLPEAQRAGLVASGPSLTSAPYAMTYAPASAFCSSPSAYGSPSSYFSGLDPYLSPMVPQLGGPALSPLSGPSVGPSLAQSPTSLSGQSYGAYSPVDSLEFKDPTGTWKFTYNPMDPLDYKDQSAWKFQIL

Take TCCCCA: the binding signal with FEV was 1.33 fold enrichment (6-mer frequency, TF over GST control); in the assay with ETV5 it was 1.41 fold enrichment (6-mer frequency, TF over GST control); with HSF1 it was 1.3 fold enrichment (6-mer frequency, TF over GST control); with SPIC it was 1.56 fold enrichment (6-mer frequency, TF over GST control); with ELF4 it was 1.39 fold enrichment (6-mer frequency, TF over GST control); with ELK4 it was 1.58 fold enrichment (6-mer frequency, TF over GST control). For the same sequence, the binding signal in the assay with ETV2 is 1.51 fold enrichment (6-mer frequency, TF over GST control); with ELF3, 1.54 fold enrichment (6-mer frequency, TF over GST control); in the assay with CRX, 1.43 fold enrichment (6-mer frequency, TF over GST control); with ETV1, 1.49 fold enrichment (6-mer frequency, TF over GST control).
